Screens deposited in PubChem by The Scripps Research Institute Molecular Screening Center.
An excerpt weighted towards active compounds, which were near 2.4% of everything screened.
ULK1 primary: ULK1 kinase inhibitors, primary screen, biochemical, AlphaScreen; inhibition, % at 5.96 µM; AlphaScreen Atg13 phosphorylation by ULK1, luminescence; 1.9% of 30,000 active; Serine/threonine-protein kinase ULK1 (Homo sapiens), O75385; in the data active = inhibition above about 43%;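 also: 0% = median of compound wells and 100% = no enzyme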
ASK1 inh: ASK1 kinase inhibitors, primary screen, biochemical, AlphaScreen; Mitogen-activated protein kinase kinase kinase 5 (Homo sapiens), Q99683; 0.99% of 22,000 active; AlphaScreen MKK6 phosphorylation by ASK1, luminescence; inhibition, % at 7.44 µM; in the data active = inhibition above about 35%;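 also: 0% = median of compound wells and 100% = no enzyme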
* = called active by the depositor; x = no result shown.

SMILES | ULK1 primary | ASK1 inh
CC(C)N(CCNc1nc(Nc2cccc(N(C)C)c2)nc2c1ncn2C1CCCCC1)C(C)C | 3 | 28
NS(=O)(=O)c1ccc(Nc2nccc(-c3ccc(Nc4ccccc4)cc3)n2)cc1 | -4 | -59
O=C(Nc1ccccc1)c1cccc(-c2cccs2)n1 | -2 | -7
CCN(CC)c1nc(NCCc2ccc(OC)cc2)nc(Nc2cccc(N(C)C)c2)n1 | 2 | 17
CNC(=O)c1ccccc1Nc1cc(NC(=O)C(C)(C)c2ccccc2)ncc1C(F)(F)F | -17 | 1
COc1cc(NC(=O)c2cccc(-n3cc(NC(=O)NCc4ccc(Cl)cc4)cn3)c2)ccc1N1CCOCC1 | -37 | -9
O=C(NCc1cccnc1)c1ccc2nc(Br)sc2c1 | 45* | 11
CC(=O)Nc1ccc(NC(=O)c2ccc3nc(Nc4cccc(N(C)C)c4)sc3c2)cc1 | 4 | 12
COc1ccc(CCNc2nc(Nc3ccc4ncccc4c3)nc3c2ncn3C2CCCCC2)cc1 | 5 | 11
Cc1c[nH]c(=O)c2cccc(S(=O)(=O)N3CCCNC[C@@H]3C)c12 | 47* | 0
Cc1cnc(Nc2ccc(N3CCOCC3)cc2)nc1Nc1ccc(N2CCOCC2)cc1 | 13 | 21
c1cc(-c2ccc3cnc(Nc4ccc(-n5cnc(N6CCOCC6)n5)cc4)nc3c2)c[nH]1 | 15 | 19
COc1cc(Nc2cc(C)nc(Nc3cccnc3)n2)cc(OC)c1OC | 45* | 22
CC(C)n1cnc2c(NCc3ccccc3)nc(-c3ccc(C(N)=O)cc3)nc21 | -18 | -2
COc1ccc(CCNc2nc(Nc3cc(OC)c(OC)c(OC)c3)nc3nc[nH]c23)cc1 | 69* | 14
c1cc(Nc2nc(NC3CC3)c3[nH]cnc3n2)ccn1 | 52* | -24
CCc1ccccc1N(CC(=O)N(CC)CC)S(=O)(=O)c1ccc(C)cc1 | -3 | x
CCNc1nccc(NCCc2ccc(O)cc2)n1 | -1 | -6
COc1ccc(CCNc2nc(Nc3ccccc3)nc3nc[nH]c23)cc1 | 4 | 22
NCCc1ccc(O)c(O)c1 | 74* | x
CNC(=O)c1ccccc1Nc1cc(NC(=O)Cc2cccc(OC)c2)ncc1C(F)(F)F | 55* | 2
O=S(=O)(NCc1ccccc1)c1ccc(-c2ncnc3[nH]ccc23)cc1 | 45* | 1
Cn1c(Nc2nc(NCCOc3ccccc3)c3ncn(C4CCCCC4)c3n2)nc2ccccc21 | 52* | -1
O=C(NCC(O)c1ccc(Cl)cc1)c1cncc(-c2ccc3[nH]ncc3c2)c1 (stereo not given) | 5 | -11
NC(=O)c1ccccc1Nc1ccnc(Nc2ccc(N3CCNCC3)cc2)c1 | 48* | 0
SMILES | ULK1 primary | ASK1 inh
COc1cc(Nc2nc(NCCO)c3[nH]cnc3n2)cc(OC)c1OC | 63* | -24
Cc1cncc2cccc(NC3CCCN(C(=O)C(O)c4ccc(Cl)cc4)C3)c12 (stereo not given) | 13 | -8
O=C1NC(=O)/C(=C\c2cc(Br)cc(Cl)c2O)S1 | 44* | x
c1ccc(CNc2nc(-c3ccc(N4CCOCC4)nc3)nc3nc[nH]c23)cc1 | -6 | -8
FC(F)(F)c1cccc(CNc2nc(NCc3cccnc3)nc3nc[nH]c23)c1 | -13 | 5
COc1cc(Nc2nc(NCCc3ccc(O)cc3)c3[nH]cnc3n2)cc(OC)c1OC | 75* | -18
Cc1cnc(CNc2cc(-c3ccncc3)nc(-c3cccnc3)n2)nc1 | 15 | x
O=C(NC1CC1)c1ccnc(N2CCCC2CO)c1 (stereo not given) | -3 | -13
O=C(Nc1ccc(Oc2ccccc2)cc1)c1cc(N2CCc3ccccc3C2)nc2ccccc12 | -2 | -16
O=C(Nc1ccc2c(c1)OCO2)c1ccc2nc(N3CCN(c4ccccn4)CC3)sc2c1 | 30 | 31
Nc1cccc(-c2nc(NCc3cccnc3)c3[nH]cnc3n2)c1 | 69* | -12
Cc1nc(C)n(-c2ccc(Nc3nc(-c4cnn(C)c4)cc(N4CCOCC4)n3)cc2)n1 | 1 | 5
Cc1nn(C)c(C)c1-c1nc2c(Nc3ccc(N4CCOCC4)cc3)ncnc2n1C(C)C | -8 | -10
O=C1CCCN1CCCNc1nc(Nc2ccc3ncccc3c2)nc2c1ncn2C1CCCCC1 | 5 | 15
Nc1nc(NCCOc2ccccc2)cc(NC2CCN(Cc3ccccc3)CC2)n1 | 5 | -15
CNC(=O)c1ccccc1Nc1cc(Nc2ccc(OC3CCN(C)CC3)cc2OC)ncc1C(F)(F)F | 95* | 10
CNC(=O)c1ccccc1Nc1cc(Nc2ccc3c(c2)OCO3)ncc1C(F)(F)F | 78* | -4
COc1cc(N2CCOCC2)ccc1Nc1cc(Nc2ccc(F)cc2OC)c(C(F)(F)F)cn1 | 26 | 18
COc1cc2nc(Nc3ccccc3)nc(Nc3ccccc3)c2cc1OC | -12 | 16
Nc1cccc(-c2nc(NCc3ccccc3)c3[nH]cnc3n2)c1 | -4 | -1
O=C(Nc1ccccc1)c1ccc2nc(NC3CCC(O)CC3)sc2c1 (stereo not given) | 2 | -7
Cc1nc(Nc2ccccc2)cc(-c2cncc(-c3ccc(F)cc3)c2)n1 | -1 | x
COc1ccc(-c2ncc(C(N)=O)s2)cn1 | 5 | 15
CCN(CC)C(=O)C1CCCN(c2cccc(C(=O)NCc3cccnc3)n2)C1 (stereo not given) | 29 | 9
O=C1CCCN1CCCNc1ncnc2nc(N3CCCC3CO)[nH]c12 (stereo not given) | 10 | -4
SMILES | ULK1 primary | ASK1 inh
Cc1cnc(Nc2ccncc2)nc1NCCOc1ccccc1 | 50* | 6
c1cc(-c2cn[nH]c2)cc(Nc2ccc(N3CCOCC3)cc2)n1 | 27 | -2
c1cc(Cn2cncn2)cc(Nc2nccc(-c3cncc(N4CCOCC4)c3)n2)c1 | 55* | 1
O=C(CSC1=NC(=O)C(c2ccccc2)C(=O)N1)Nc1ccc(Br)cn1 (stereo not given) | -1 | x
CCCNc1nc(Nc2ccc(N3CCOCC3)cc2)ncc1C | 9 | 16
Fc1ccc(-c2cnc(NCCCn3ccnc3)nc2)cc1 | 3 | x
COc1cc(N2CCOCC2)ccc1Nc1ncc(Cl)c(Nc2ccccc2C(=O)NC2CC2)n1 | 12 | -3
Cn1cc(-c2ccc3cnc(Nc4ccc(-n5cnc(N6CCOCC6)n5)cc4)nc3n2)cn1 | 7 | 22
COc1cc(NC(=O)c2ccnc(-c3ccc(N4CCN(C)CC4)cc3)c2)cc(OC)c1OC | 5 | 11
CN1CCN(c2ncn(-c3ccc(Nc4nccc(-c5cc(C#N)cc(N(C)C)c5)n4)cc3)n2)CC1 | -2 | 11
C[N+](C)(C)CCOC(c1ccccc1)c1ccccc1 | 82* | x
CCCc1nc(C(C)(C)O)c(C(=O)OCc2oc(=O)oc2C)n1Cc1ccc(-c2ccccc2-c2nn[nH]n2)cc1 | -4 | x
CC(C)n1cnc2c(Nc3ccc(N4CCOCC4)cc3)nc(Nc3cnccn3)nc21 | 65* | 6
Cc1cccc(OCc2nc3ccc(-c4ccnc(N)n4)cc3[nH]2)c1 | 68* | 8
CCS(=O)(=O)c1ccc(-c2ccnc(Nc3ccc(S(N)(=O)=O)cc3)n2)cc1 | 15 | -24
O=C(Nc1ccc(-c2nn[nH]n2)cc1)[C@H]1Cc2cc(F)ccc2CN1 | -6 | 9
Cc1ncn(-c2ccc(Nc3ncc4ccccc4n3)cc2)n1 | 44* | -25
COc1cc(Nc2ncc(C)c(Nc3cc(OC)c(OC)c(OC)c3)n2)cc(OC)c1OC | 28 | 20
COc1ccc(CCNc2nc(-c3ccc(N4CCN(C)CC4)cc3)nc3c2ncn3-c2ccccc2)cc1 | -1 | 11
